PubChem BioAssay (NCATS)
“And” between values parts separate entries of the source, which are not always exact repeats. Equal entries are not always repeated. Results filed as inconclusive are left out. The source made the active and inactive calls. Calls follow the shape of the dose curve; as a rule, active = well fitted inhibition curve with a large enough effect; inconclusive = small, poorly fitted or top-dose-only effect; inactive = flat fitted curve, though single readings scatter.

Key:
PC26 = test: qHTS profiling for inhibitors of Plasmodium falciparum proliferation (AID 504749);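 also: 0% = DMSO vehicle and full inhibition = artemisinin control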; conditions: P. falciparum in erythrocytes, SYBR Green DNA, 72 h; series mostly up to 28.7 µM
Outline: (§1)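 Infected RBCs, 0.3% parasitemia/2.5% Hct final; cpd 72 h, 37 C, 5% CO2; lysis buffer with saponin/triton/SYBR Green I, o/n RT dark; FI 485/535; norm. to artemisinin (0.29 uM) and DMSO.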

CRL-7250 = normal cell line; test: Cytotoxic Profiling of Annotated Libraries Using Quantitative High-Throughput Screening (AID 1296008); conditions: Five cell lines viability, CellTiter-Glo ATP luminescence, 48-72 h; max response: active compounds read low; as to max response: % is scaled to controls: 0 for no effect and ±100 for the full control effect
Outline: (§2)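 Cytotoxicity was measured as CellTiter-Glo ATP luminescence, read after 10 min at room temperature. Compound treatment of the cells lasted 48 or 72 hr at 37 degrees Celsius in a qHTS format.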

HEK293 = test: as above; conditions: Five cell lines viability, CellTiter-Glo ATP luminescence, 48-72 h; max response: active compounds read low
Outline: as §2

HaCat [1] = test: as above; conditions: Five cell lines viability, CellTiter-Glo ATP luminescence, 48-72 h; max response: active compounds read low
Outline: as §2

KB-3-1 = test: as above; conditions: Five cell lines viability, CellTiter-Glo ATP luminescence, 48-72 h; max response: active compounds read low
Outline: as §2

NIH3T3 = test: as above; conditions: Five cell lines viability, CellTiter-Glo ATP luminescence, 48-72 h; max response: active compounds read low
Outline: as §2

HACAT [2] = test: qHTS assay to identify novel small-molecules to repurpose for Merkel cell carcinoma treatment (AID 1296009); conditions: MCC and control cell lines, CellTiter-Glo viability, 72 h; at 44.8 µM (top of the series) unless noted
Outline: (§3)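 72 hr, 37 degree celsius; NPC 8-pt / MIPE 11-pt dose response; compound pinned in DMSO; CellTiter-Glo, 10 min RT, luminescence; normalized to no-cell and DMSO controls.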

HEK293T = test: as above; conditions: MCC and control cell lines, CellTiter-Glo viability, 72 h; at 44.8 µM (top of the series) unless noted
Outline: as §3

MCC-13 = test: as above; conditions: MCC and control cell lines, CellTiter-Glo viability, 72 h; series mostly up to 46 µM
Outline: as §3

MCC-26 = test: as above; conditions: MCC and control cell lines, CellTiter-Glo viability, 72 h; series mostly up to 46 µM
Outline: as §3

P93_24 = test: qHTS profiling for inhibitors of Plasmodium falciparum proliferation (AID 504749);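 also: 0% = DMSO vehicle and full inhibition = artemisinin control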; conditions: P. falciparum in erythrocytes, SYBR Green DNA, 72 h; series mostly up to 28.7 µM
Outline: as §1

P94_40 = test: as above; conditions: P. falciparum in erythrocytes, SYBR Green DNA, 72 h; series mostly up to 28.7 µM
Outline: as §1

PAD = test: as above; conditions: P. falciparum in erythrocytes, SYBR Green DNA, 72 h; series mostly up to 28.7 µM
Outline: as §1

PC15 = test: as above; conditions: P. falciparum in erythrocytes, SYBR Green DNA, 72 h; series mostly up to 28.7 µM
Outline: as §1

PC49 = test: as above; conditions: P. falciparum in erythrocytes, SYBR Green DNA, 72 h; series mostly up to 28.7 µM
Outline: as §1

SC27B = test: as above; conditions: P. falciparum in erythrocytes, SYBR Green DNA, 72 h; series mostly up to 28.7 µM
Outline: as §1

TAB109 = test: as above; conditions: P. falciparum in erythrocytes, SYBR Green DNA, 72 h; series mostly up to 28.7 µM
Outline: as §1

TAB113 = test: as above; conditions: P. falciparum in erythrocytes, SYBR Green DNA, 72 h; series mostly up to 28.7 µM
Outline: as §1

TAB165 = test: as above; conditions: P. falciparum in erythrocytes, SYBR Green DNA, 72 h; series mostly up to 28.7 µM
Outline: as §1

W2 = test: as above; conditions: P. falciparum in erythrocytes, SYBR Green DNA, 72 h; series mostly up to 28.7 µM
Outline: as §1
Also: nearly all actives have a fitted effect of over 60% in size.

CS(=O)(=O)c1ccc(C2=C(c3ccccc3)C(=O)OC2)cc1
inactive: Potency (PC26)

NS(=O)(=O)c1cc(Cl)c(Cl)c(S(N)(=O)=O)c1
inactive: Potency (PC26)

CN(CC=CC#CC(C)(C)C)Cc1cccc2ccccc12
inactive: max response (CRL-7250) 1.65% | outcome (HEK293) | outcome (HaCat [1]) | max response (KB-3-1) 4.31% | max response (NIH3T3) -1.72% | outcome (HACAT [2]) | outcome (HEK293T) | Potency (MCC-13) | Potency (MCC-26)

CC(=O)N1CCN(c2ccc(OCc3nn(C)c(C)c3-c3cccc4c(CCCOc5cc(C)c(Cl)c(C)c5)c(C(=O)O)n(Cc5cccnc5)c34)cc2)CC1
inactive: max response (CRL-7250) 4.49% | outcome (HEK293) inactive; activator | outcome (HaCat [1]) | max response (KB-3-1) 1.85% | outcome (NIH3T3) | outcome (HACAT [2]) | outcome (HEK293T) inactive; activator | Potency (MCC-13) | Potency (MCC-26)

COc1ccc(-c2cc(=O)c3c(O)cc(O[C@@H]4O[C@H](CO[C@@H]5O[C@@H](C)[C@H](O)[C@@H](O)[C@@H]5O)[C@@H](O)[C@H](O)[C@@H]4O)cc3o2)cc1O
inactive: max response (CRL-7250) -4.94% | outcome (HEK293) | outcome (HaCat [1]) | max response (KB-3-1) -0.879% | outcome (NIH3T3) | outcome (HACAT [2]) | outcome (HEK293T) | Potency (MCC-13) | Potency (MCC-26)

O=C(CC12CC3CC(CC(C3)C1)C2)Nc1cccc2nc(NCCNCCO)ccc12
inactive: max response (CRL-7250) -13.8% and 3.99% | max response (HEK293) -37.5% | outcome (HaCat [1]) | max response (KB-3-1) -12.7% | outcome (NIH3T3) | outcome (HACAT [2]) | Potency (MCC-13) | Potency (MCC-26)

COc1cc([C@H]2Oc3cc([C@H]4Oc5cc(O)cc(O)c5C(=O)[C@H]4O)ccc3O[C@H]2CO)ccc1O
inactive: outcome (CRL-7250) | max response (HEK293) -13.7% | outcome (HaCat [1]) | max response (KB-3-1) -0.459% | max response (NIH3T3) 0.0248% | outcome (HACAT [2]) | Potency (MCC-13) | Potency (MCC-26)

Cc1cc2nc3c(=O)[nH]c(=O)nc-3n(CC(O)C(O)C(O)CO)c2cc1C (stereo not drawn)
inactive: Potency (P93_24) | Potency (P94_40) | Potency (PAD) | outcome (PC15) | Potency (PC26) | outcome (PC49) | Potency (SC27B) | Potency (TAB109) | Potency (TAB113) | Potency (TAB165) | outcome (CRL-7250) | max response (HEK293) -3.68% | outcome (HaCat [1]) | max response (KB-3-1) 9.48% | outcome (NIH3T3) | outcome (HACAT [2]) | Potency (MCC-13) | Potency (MCC-26)

CC1C(=O)OC2C(O)C34C5CC(C(C)(C)C)C36C(OC(=O)C6O)OC4(C(=O)O5)C12O (stereo not drawn)
inactive: outcome (CRL-7250) | max response (HEK293) -2.56% | outcome (HaCat [1]) | outcome (KB-3-1) | max response (NIH3T3) -22.7% | outcome (HACAT [2]) | Potency (MCC-13) | Potency (MCC-26)

N#Cc1c(N(CC(=O)O)CC(=O)O)sc(C(=O)O)c1CC(=O)O
inactive: Potency (P93_24) | Potency (P94_40) | Potency (PAD) | outcome (PC15) | Potency (PC26) | outcome (PC49) | Potency (SC27B) | Potency (TAB109) | Potency (TAB113) | Potency (TAB165) | Potency (W2) | outcome (CRL-7250) | outcome (HEK293) | outcome (HaCat [1]) | max response (KB-3-1) -1.51% | max response (NIH3T3) -3.52% | outcome (HACAT [2]) | outcome (HEK293T) | Potency (MCC-13) | Potency (MCC-26)

Nc1ncnc2c1ncn2[C@@H]1O[C@H](CO)[C@@H](O)[C@@H]1O
inactive: outcome (CRL-7250) | max response (HEK293) -0.764% | outcome (HaCat [1]) | outcome (KB-3-1) | max response (NIH3T3) 3.26% | outcome (HACAT [2]) | Potency (MCC-13) | Potency (MCC-26)

O=C(c1ccc(C(=O)N2CCC(N3CCCC3)CC2)c(Nc2ccccc2)c1)N1CCC(N2CCCC2)CC1
inactive: max response (CRL-7250) -2.66% and 0.948% | max response (HEK293) -1.83% and -8.97% | outcome (HaCat [1]) | max response (KB-3-1) -1.29% and -4.53% | max response (NIH3T3) -1.45% | outcome (NIH3T3) | outcome (HACAT [2]) | Potency (MCC-13) | Potency (MCC-26)

C[C@]12CC[C@@H]3c4ccc(O)cc4CC[C@H]3[C@H]1[C@@H](O)[C@@H](O)[C@H]2O
inactive: max response (CRL-7250) 0.316% | outcome (HEK293) | outcome (HaCat [1]) | outcome (KB-3-1) | outcome (NIH3T3) | outcome (HACAT [2]) | outcome (HEK293T) | Potency (MCC-13) | Potency (MCC-26)

CN(C)CCN(Cc1ccc(Cl)cc1)c1ccccn1
inactive: max response (CRL-7250) 4.38% | max response (HEK293) -16.3% | outcome (HaCat [1]) | max response (KB-3-1) -16.5% and 0.769% | max response (NIH3T3) -1.04% | outcome (HACAT [2]) | Potency (MCC-13) | Potency (MCC-26)

CC1(C)[C@H]2CC[C@]3(C)[C@@H](C(=O)C=C4[C@@H]5C[C@@](C)(C(=O)O)CC[C@]5(C)CC[C@]43C)[C@@]2(C)CC[C@@H]1O
inactive: outcome (CRL-7250) | max response (HEK293) -1.55% | outcome (HaCat [1]) | max response (KB-3-1) 1.07% | max response (NIH3T3) -8.32% | outcome (HACAT [2]) | Potency (MCC-13) | Potency (MCC-26)
